From PubChem
This is a sample that favours compounds with a hit; in the whole collection about 1.2% have one here.
NCOA1 inh = SRC1 coactivator transcriptional activity inhibitors, primary screen, cell-based, luminescence | inhibition, % at 3.6 µM | HEK293 GAL4-SRC1 luciferase reporter | 0.12% of 360,000 active;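 active means inhibition above the campaign mean plus 3 SD, with each screening campaign given its own cutoff, cut at about 60% in these data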
NR5A2 inv ag = LRH-1 (NR5A2) inverse agonists, primary screen, cell-based, luminescence, HEK293T, StAR-luciferase reporter | 0.13% of 360,000 active | LRH-1 transfected, 24 h | Nuclear receptor subfamily 5 group A member 2 (Homo sapiens), O00482 | inhibition, % at 3.6 µM;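 active means inhibition above the mean inhibition of all tested compounds plus 3 SD, cut at about 73% in these data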
SRC3 inh = SRC3 coactivator transcriptional activity inhibitors, primary screen, cell-based, luminescence; 0.17% of 360,000 active; Nuclear receptor coactivator 3 (Homo sapiens), Q9Y6Q9; HEK293 GAL4-SRC3 luciferase reporter; inhibition, % at 3.6 µM;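 active means inhibition above a per-campaign cutoff, the mean of all compounds plus 3 SD, cut at about 60% in these data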;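 further: higher means less SRC3-driven luciferase light from the GAL4 reporter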
NCOA2 inhibitor = inhibition of GAL4-SRC2 driven luciferase reporter, primary screen, SRC2 inhibitor project, cell-based, luminescence; 0.17% of 370,000 active; inhibition, % at 9 µM; HEK293 GAL4-SRC2 luciferase reporter; AID 651957, 2012;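 active means inhibition above the mean inhibition of all tested compounds plus 3 SD, set per campaign, cut at about 52% in these data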
NR2F2 inh = NR2F2 transcriptional activity inhibitors, primary screen, cell-based, luciferase reporter, HEK293T, luminescence. COUP transcription factor 2 (Homo sapiens), P24468. inhibition, % at 8.6 µM. 0.7% of 370,000 active. HEK293T NGFI-A luciferase reporter. AID 686940, 2013;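 active means inhibition above a per-plate cutoff, mean inhibition of test wells between control levels plus 3 SD, cut at about 38% in these data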;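 further: cells cotransfected with COUP-TFII expression vector driving the NGFI-A reporter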
Efflux pump mplx = inhibitors of Candida efflux pumps in yeast, primary screen, S. cerevisiae, Nile Red, multiplex. S. cerevisiae Candida pump triplex. inhibition, % at 10 µM. 0.44% of 330,000 active;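 active means plate passing quality check with inhibition over a set limit, or well fluorescence over plate mean plus 4 SD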;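 further: Nile Red retained in pooled yeast measured as flow cytometry median fluorescence; higher means more Nile Red kept so more efflux inhibition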
Cmpd fluor yeast = counter-screen for efflux pump inhibitors: compound fluorescence; 4% of 1,700 active; S. cerevisiae AD/pABC3, flow cytometry; fluorescence ratio to DMSO, % at 10 µM; AID 588517; shares compounds with Efflux pump mplx;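 active means fluorescence ratio to DMSO above its plate's cutoff, the plate mean ratio plus 5 SD, cut at about 210% in these data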;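 further: unstained yeast with no Nile Red so the signal is compound autofluorescence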
CaMdr1 efflux inh = inhibitors of Candida albicans Mdr1 efflux, confirmation, flow cytometry, singleplex, Cherry Pick1 set; shares compounds with Efflux pump mplx; S. cerevisiae AD/CaMDR1, Nile Red efflux; inhibition, % at 10 µM; 1% of 1,700 active; AID 588518, 2011; in the data active means inhibition above about 26%;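 further: higher means more Nile Red retained so more efflux inhibition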
Cdr2 pump inh = inhibitors of Candida albicans Cdr2 efflux pump, confirmation, S. cerevisiae AD/CaCDR2, flow cytometry, cherry pick 1, singleplex. shares compounds with Efflux pump mplx. Nile Red retention. Nile Red retention ratio vs DMSO, % at 10 µM. 4% of 1,700 active. AID 588520, 2011; in the data active means Nile Red retention ratio vs DMSO above about 190%;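 further: higher ratio means more blocking of Cdr2 efflux of the dye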
CaCdr1 efflux inh = inhibitors of Candida albicans Cdr1 efflux pump, confirmation, S. cerevisiae AD/CaCDR1, flow cytometry, cherry pick 1, singleplex; 1% of 1,700 active; inhibition, % at 10 µM; shares compounds with Efflux pump mplx; Nile Red efflux; AID 588522, 2011;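 active means inhibition above the screen-wide mean plus twice its standard deviation, cut at about 32% in these data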
Of the large screens only hits and unclear results are named; the others gave an inactive call (follow-up assays come after a bar, where shown).

Brc1cccc(-c2nnc(SCc3nc4ccccc4[nH]3)o2)c1	none
COc1ccccc1-c1nc2s/c(=C\c3cccs3)c(=O)n2n1	none
Cc1ccc(/C=c2\sc3nc(-c4cccs4)nn3c2=O)o1	Efflux pump mplx 0.5 | Cmpd fluor yeast inactive | CaMdr1 efflux inh inactive | Cdr2 pump inh inactive | CaCdr1 efflux inh inactive
COC(=O)C1CSc2[nH]c(=O)sc2C1c1ccc(O)c(OC)c1 (centres undefined)	none
Cc1ccc2c(nc3s/c(=C\c4ccc(-c5ccccc5C(=O)O)o4)c(=O)n32)c1C	Efflux pump mplx 0.7 | Cmpd fluor yeast inactive | CaMdr1 efflux inh inactive | Cdr2 pump inh inactive | CaCdr1 efflux inh inactive
CCc1nc2c(OCc3cc(Cl)cc(Cl)c3)cccn2c1N(C)C(=O)CC(C)C	none (no result: Efflux pump mplx)
COc1ccc(-c2cc(C(F)(F)F)n3nc(C(=O)N(C)Cc4ccccc4)cc3n2)cc1OC	Efflux pump mplx 1.4 | Cmpd fluor yeast inactive | CaMdr1 efflux inh inactive | Cdr2 pump inh inactive | CaCdr1 efflux inh inactive
C[C@@H]1COc2cc(N3CCSCC3)ccc2S(=O)(=O)N1	none (no result: NCOA1 inh, SRC3 inh, Efflux pump mplx)
Cc1ccc(NC(=O)c2ccc(-n3cncn3)c([N+](=O)[O-])c2)cc1	none
CC(=O)c1ccc(N2CCN(c3ccc(S(=O)(=O)NCCCN(C)C)cc3[N+](=O)[O-])CC2)cc1	none
Cc1cccc(-c2noc(CCC(=O)NCc3ccco3)n2)c1	none
Cc1csc(NC(=O)CSc2nnc(-c3ccc(Cl)cc3)n2N)n1	none
Cc1ccc(C)c(N2CCN(C(=O)C3CCCN(c4ncnc5c4nc4n5CCCCC4)C3)CC2)c1 (centres undefined)	Efflux pump mplx 2.5 | Cmpd fluor yeast inactive | CaMdr1 efflux inh inactive | Cdr2 pump inh active | CaCdr1 efflux inh inactive
CCN(CC)S(=O)(=O)c1ccc(Cl)c(NC(=O)c2ccc(C#N)cc2)c1	none
COc1ccc(Nc2nnc(Cc3ccc(Cl)cc3)c(=O)[nH]2)c(OC)c1	none
CC(C)(C)OC(=O)C[C@@H]1C/C=C\C[C@@H](CC(=O)N(CCO)Cc2ccccc2)C(=O)NC[C@H](c2ccccc2)OC1=O	none
CCOC(=O)N=Nc1c(O)n(CC(=O)OC)c2ccccc12	none
COc1cc(/C=C/C=C2/CC/C(=C/C=C/c3ccc(O)c(OC)c3)C2=O)ccc1O	none (no result: Efflux pump mplx)
COc1ccc(/C=c2\s/c(=C(/C#N)C(=O)NCc3ccco3)n(-c3ccccc3)c2=O)cc1	Efflux pump mplx 0.7 | Cmpd fluor yeast inactive | CaMdr1 efflux inh inactive | Cdr2 pump inh inactive | CaCdr1 efflux inh inactive
CC(/C=C1\SC(=S)N(NS(=O)(=O)c2ccccc2)C1=O)=C\c1ccccc1	none
CCOC(=O)c1ccc(S(=O)(=O)NNS(=O)(=O)c2ccc(C)cc2)cc1	Efflux pump mplx 2.1 | Cmpd fluor yeast inactive | CaMdr1 efflux inh inactive | Cdr2 pump inh inactive | CaCdr1 efflux inh inactive
CC1=C(C(=O)OCC2CCCO2)C(c2ccccc2Cl)NC(=O)N1 (centres undefined)	none
